aSyn 5UTR act = Activators via SNCA 5'UTR binding, MLPCN | activity score, % (tested at 7.5 µM), hits read low | hit rate 7.1% among 300,000 | AID 1814, 2009 | alpha-synuclein 5'UTR reporter, activators screen; in the data active = activity score below about -60%
Hits are given with their value. Not all results are given here.

`Cc1ccccc1/C=C1\CCCc2ccccc2C1=O` gave aSyn 5UTR act -241.
For Brc1ccc(-c2cn3c(n2)SCC3)cc1 the results were aSyn 5UTR act -179.
`O=C(N/N=C/c1ccc(OC(=O)c2ccccc2Cl)cc1)c1ccccn1` gave aSyn 5UTR act -112.
For COc1cccc2cc(C(=O)Nc3cccc(C)n3)c(=O)oc12 the results were aSyn 5UTR act -167.
O=C(Nc1nc2ccc(Cl)cc2s1)C1CCCO1 (stereo not given) was read as aSyn 5UTR act -127.
Screening COc1ccc(/C=N/NC2=NCCCCC2)cc1 returned aSyn 5UTR act -86.
`Cc1cc(=O)[nH]c(N=N/C(=N/Nc2ccccc2C)c2ccccc2)n1` gave aSyn 5UTR act inactive.
Cc1cccc(-c2cc3nc4c(c(N5CCOCC5)n3n2)CCCC4)c1 was read as aSyn 5UTR act -114.
`CCCn1nnc(NC(=O)c2ccc(-c3ccccc3)cc2)n1` gave aSyn 5UTR act -217.6.
For Cc1cc(Cl)c2oc(C(=O)N3CCN(c4ccncc4)CC3)c(C)c2c1 the results were aSyn 5UTR act inactive.
For CCN1CCc2c(sc(NC(=O)c3ccc4ccccc4c3)c2C(N)=O)C1 the results were aSyn 5UTR act -193.8.
`COc1ccc2cnn(-c3ccc(C)cc3)c(=O)c2c1OC` gave aSyn 5UTR act -115.2.
Screening Cc1ccc(C2=CC(c3cccs3)n3nnnc3N2)cc1 (stereo not given) returned aSyn 5UTR act -187.
CCCN1CCC(=NNc2ccc(C(=O)O)cc2)CC1 was read as aSyn 5UTR act -113.
Screening Cc1cc(NCCCn2ccnc2)n2nc(C)c(-c3ccc(Cl)cc3)c2n1 returned aSyn 5UTR act inactive.
For COC(=O)C(C)N1C(=O)S/C(=C/c2cc(C)n(C(C)C)c2C)C1=O (stereo not given) the results were aSyn 5UTR act -127.
CC(C)Cc1cc(C(=O)NCc2ccco2)no1 was read as aSyn 5UTR act -92.
`CN(C)S(=O)(=O)c1ccc(-c2cn3ccccc3n2)cc1` gave aSyn 5UTR act -193.7.
`O=[N+]([O-])c1ccccc1/C=C/c1ccc2ccccc2n1` gave aSyn 5UTR act -138.
COc1ccc(/C=C2\CCCC(C(=O)C(F)(F)F)=C2O)cc1 was read as aSyn 5UTR act -67.
Screening CCOc1ccccc1CNC(=O)C1CCN(c2nnc(C)c3c(C)n(-c4ccc(C)cc4)nc23)CC1 returned aSyn 5UTR act inactive.
Screening Cc1ccc(C(=O)c2coc3c2C(=O)C(=O)c2ccccc2-3)cc1 returned aSyn 5UTR act -90.1.
O=C(Nc1nnc(C2CC2)s1)C1Cc2ccccc2CN1S(=O)(=O)c1cccs1 (stereo not given) was read as aSyn 5UTR act -66.
NS(=O)(=O)c1cccc(NC(=O)c2cc3ccccc3o2)c1 was read as aSyn 5UTR act -71.
For O=C(Nc1scc(-c2ccc(F)cc2)c1C(=O)O)c1ccco1 the results were aSyn 5UTR act -76.7.
Screening COc1ccc(CC(=O)Nc2ccc(C(C)=O)cc2)cc1 returned aSyn 5UTR act -86.
For OC(COc1ccc(-c2ccccc2)cc1)CN1CCOCC1 (stereo not given) the results were aSyn 5UTR act -73.
`CCCCNC(=O)/C=C/c1cccs1` gave aSyn 5UTR act -86.1.
Screening CN(C)c1ccc(CNc2ncc(Br)cc2Br)cc1 returned aSyn 5UTR act -98.
For Cc1ccc(-n2nc3c(N4CCC(C(=O)NCCc5cccs5)CC4)nnc(C)c3c2C)cc1 the results were aSyn 5UTR act inactive.
`CCN(C(=O)CSc1nnc(Cn2nnc3ccccc32)o1)c1nc(-c2ccccc2)cs1` gave aSyn 5UTR act -105.0.
For Cc1c(C(=O)OC(C)C)sc(N)c1C(=O)OC(C)C the results were aSyn 5UTR act -120.
Screening Clc1cc(NCc2cccs2)ccc1N1CCOCC1 returned aSyn 5UTR act -105.2.
`O=c1[nH]c(COc2ccccc2)nc2ccccc12` gave aSyn 5UTR act -69.7.
Screening O=C(Nc1nc2ccc(Cl)cc2s1)C1CC1 returned aSyn 5UTR act -150.
Screening Cc1cccnc1NC(=O)NC(=O)c1ccc(C(C)(C)C)s1 returned aSyn 5UTR act -169.5.
Screening CN1CCN(c2ccc(NC(=O)N3CCc4ccccc43)cc2)CC1 returned aSyn 5UTR act inactive.
O=C(c1cc2ccccc2o1)N1CCCCCC1 was read as aSyn 5UTR act -64.
For C=CCN(CC=C)S(=O)(=O)c1ccc2nc(NC(=O)C3CCCO3)sc2c1 (stereo not given) the results were aSyn 5UTR act -89.
Screening CC(C)OC(=O)/C(C#N)=C/c1c[nH]c2ccccc12 returned aSyn 5UTR act -79.9.
Screening COc1cc(/C=N/Nc2nc3ccccc3s2)cc([N+](=O)[O-])c1O returned aSyn 5UTR act -100.
Cc1cccc2cc(C#N)c(NCc3ccccc3)nc12 was read as aSyn 5UTR act -76.4.
`CCc1cc2c(Sc3nc4ccccc4s3)ncnc2s1` gave aSyn 5UTR act inactive.
Screening Cc1cccc(N2CCN(C(=O)CCCOc3ccccc3)CC2)c1C returned aSyn 5UTR act -86.
COc1cc(N)ccc1NC(=O)c1cc2ccccc2o1 was read as aSyn 5UTR act -135.6.
Screening c1ccc(CSc2ncnc3c2cnn3-c2ccccc2)cc1 returned aSyn 5UTR act -142.
Screening COC(=O)c1ccc(COc2ccc(C(C)(C)C)cc2)o1 returned aSyn 5UTR act -166.9.
Screening COc1ccc(/C=N/N=C(\N)c2nonc2N)cc1 returned aSyn 5UTR act -111.0.
CCOc1cccc2cc(-c3nnc(NCc4ccco4)s3)c(=O)oc12 was read as aSyn 5UTR act -171.
`CC(C)N1CCc2c(sc(NC(=O)c3ccc([N+](=O)[O-])o3)c2C(N)=O)C1` gave aSyn 5UTR act inactive.
Screening CCOC(=O)CSc1nc2cc(OCC)ccc2cc1C#N returned aSyn 5UTR act -209.5.
Cc1occc1C(=O)N/N=C/C=C/c1ccc(N(C)C)cc1 was read as aSyn 5UTR act -129.2.
For c1ccc(-c2nc(C3CCCCC3)no2)cc1 the results were aSyn 5UTR act -204.
For CC(C)(C)c1cc(C(=O)NCc2cc(F)cc3c2OCOC3)n(Cc2ccccc2)n1 the results were aSyn 5UTR act -109.
`Clc1ccc(-c2nnn(Cc3nc4ccccc4s3)n2)cc1` gave aSyn 5UTR act -138.
`Cc1ccnc(SCC(=O)N2CCc3ccccc32)n1` gave aSyn 5UTR act -87.
Nc1nc2ccccc2n1/N=C/c1ccc2c(c1)OCO2 was read as aSyn 5UTR act -192.
COc1cc(OC)c(OC)cc1CN1CCCC(C(=O)c2ccccc2SC)C1 (stereo not given) was read as aSyn 5UTR act inactive.
O=[N+]([O-])c1nn(-c2ccc3c(c2)OCCO3)n(O)c1=NCc1ccccc1Cl was read as aSyn 5UTR act -95.2.
For O=C(CNc1cccc(F)c1)N1CCc2ccccc2C1 the results were aSyn 5UTR act -195.
S=C(Nc1ccccc1)c1ccccn1 was read as aSyn 5UTR act -165.
For Nc1cccc(-c2cnc3ccccc3n2)c1 the results were aSyn 5UTR act -99.
O=C(O)c1ccc(/C=N/Nc2ccc(F)cc2F)cc1 was read as aSyn 5UTR act -111.
Screening Cc1cccc(NC(=O)c2cccs2)n1 returned aSyn 5UTR act -116.
Screening O=C1NC(c2cccs2)Nc2sc3c(c21)CCCC3 (stereo not given) returned aSyn 5UTR act -131.

Screening data (PubChem)
